Measurements published in PubChem BioAssay.
“And” between values parts separate entries of the source, which are not always exact repeats. Equal values may be shown once. For part of these data: Entries with a potency or affinity are not part of this list. Where a structure was tested more than once in an assay, its records may differ in their call. The source made the active and inactive calls.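 The calls were made as follows, unless noted: active = thallium flux through the channel raised or lowered by more than 3 SD from vehicle-only wells, actives on both sides; inactive = the rest.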

What was measured:
[1] = polyglutamine-triggered caspase-3 activation inhibitors, cell-based (AID 1583); settings: polyglutamine-induced caspase-3 activation, cell assay; stronger effect = higher value;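 tested at 10 µM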
[2] = suppressors of polyQ aggregation in yeast, 75Q-TubU reporter (AID 1593); settings: Yeast 75Q polyglutamine aggregation reporter
[3] = rescue of polyQ-huntingtin neuronal dysfunction in worms, whole organism, C. elegans mechanosensory neurons, N-terminal huntingtin (AID 1599); settings: touch response, stronger effect = higher value
[4] = inhibitors of mitochondrial cytochrome c release, biochemical, purified mitochondria (AID 1603); settings: stronger effect = lower value;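 also: mouse liver mitochondria challenged with calcium chloride; signal normalized to the plate average as 100%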
[5] = inhibitors of polyQ protein aggregation (AID 1604); settings: polyglutamine-induced protein aggregation inhibition assay; stronger effect = higher value; tested at 2.5 µM
[6] = enhancers of glutamate uptake in motor neurons, MN-1 cell line (AID 1612); settings: MN-1 motor neuron cells, stronger effect = higher value;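 also: tested at 1 µM final; 0% = mean of DMSO vehicle wells on each plate; positive means more glutamate uptake than control and negative means less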
[7] = suppressors of polyglutamine aggregation in yeast, 75Q-TubH (AID 1616); settings: S. cerevisiae 75Q-TubH polyglutamine aggregation suppression; stronger effect = higher value
[8] = hESC survival regulators, cell-based (AID 493140; call rule not given here;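 also: cells exposed to compounds for four days before counting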); settings: human embryonic stem cell survival screen; stronger effect = higher value
[9] = test system: Hepatitis C virus NS3 helicase; assay: HCV NS3 helicase inhibitors, primary screen, biochemical, fluorescence polarization, LOPAC1280 library (AID 687035; in the data active = inhibition above about 37%); settings: Purified HCV NS3 helicase, Cy5-dT15 ssDNA binding fluorescence polarization; stronger effect = higher value; concentration not given here
[10] = viability rescue of complex I mutant cybrids, primary screen, cell-based, galactose medium, ATP luminescence (AID 1645843;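 active = z-score of at least 1.8 in each of two replicates, scored against plate mean and spread of sample wells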;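 also: positive z means more ATP and so rescue of galactose-driven cybrid death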); settings: complex I mutant cybrid cells, 72 h, stronger effect = higher value
[11] = liver-stage malaria parasite growth inhibition, primary screen, cell-based, HepG2, luciferase luminescence, HepG2 viability (AID 624349; in the data active = parasite load remaining mostly below about 12%, no sharp cut-off; inactive = mostly above about 10%;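 also: 100% = mean of DMSO negative control wells on the same plate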); settings: P. berghei liver stage in HepG2, luciferase luminescence, concentration not given here; parasite load remaining: stronger effect = lower value; viability: measured here: HepG2 viability without parasites
[12] = Cy5 fluorescence interference with SSB-bound oligo, artefact control for HCV NS3 helicase inhibitor project, biochemical, NIH Clinical Collection, E. coli SSB (AID 743268; call rule not given here)
[13] = test system: F380Y/beta1; assay: modulators of BK channel variants, profiling panel, selectivity assay, cell-based, U2OS BacMam, thallium flux, beta subunits (AID 1259406); settings: at 30 µM;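 also: initial slope of Thallos dye fluorescence rise after thallium is added; log ratio against the mean of 0.3% DMSO vehicle wells on the same plate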
[14] = test system: F380Y/beta4; assay: as above; settings: at 30 µM
[15] = test system: R275C; assay: as above; settings: at 30 µM
[16] = test system: R275C/beta1; assay: as above; settings: at 30 µM
[17] = test system: R275C/beta2Delta; assay: as above; settings: at 30 µM
[18] = test system: R275C/beta4; assay: as above; settings: at 30 µM
[19] = test system: R275C/Slo1WT/beta2; assay: as above; settings: at 30 µM

CNC(=O)Oc1ccc2c(c1)[C@]1(C)CCN(C)[C@@H]1N2C
1.08: cytochrome c release ratio [4]
-18.2%: glutamate uptake change [6]
1.22: score [2]
39.4%: inhibition of aggregation [5]
8.95%: inhibition [1]
1.03: aggregation suppression score [7]
1.05: rescue above control [3]
inactive: survival [8] 7.25 | inhibition [9] -2% | z-score [10] -0.835 and -0.865

CC(=O)OCC(=O)[C@@]1(O)CC[C@H]2[C@@H]3CCC4=CC(=O)C=C[C@]4(C)[C@H]3[C@@H](O)C[C@@]21C
90.8%: viability [11]
inactive: parasite load remaining [11] 83.8% | fluorescence ratio [12] 0.95 | z-score [10] 0.085 | log fold change Tl+ flux [13] 0.0202 | log fold change Tl+ flux [14] 0.0608 | log fold change Tl+ flux [15] -0.0254 | log fold change Tl+ flux [16] 0.0604 | log fold change Tl+ flux [17] 0.0146 | log fold change Tl+ flux [18] 0.0243 | log fold change Tl+ flux [19] 0.0458

CC1(C)O[C@@H]2C[C@H]3[C@@H]4C[C@H](F)C5=CC(=O)C=C[C@]5(C)[C@H]4[C@@H](O)C[C@]3(C)[C@]2(C(=O)CO)O1
inactive: survival [8] 3 | parasite load remaining [11] 33.4% and 143% | fluorescence ratio [12] 1.07 | z-score [10] -1.48 | log fold change Tl+ flux [13] 0.017 | log fold change Tl+ flux [14] -0.0612 | log fold change Tl+ flux [15] 0.00271 | log fold change Tl+ flux [16] -0.0113 | log fold change Tl+ flux [17] -0.0208 | log fold change Tl+ flux [18] 0.0291 | log fold change Tl+ flux [19] 0.0322
88.6% and 103%: viability [11]

CC(=O)OCC(=O)[C@@]1(O)CC[C@H]2[C@@H]3CCC4=CC(=O)CC[C@]4(C)[C@H]3C(=O)C[C@@]21C
0.82 (inactive) and 2.46 (active): z-score [10]
95.8%: viability [11]
inactive: parasite load remaining [11] 71.9% | inhibition [9] -3% | fluorescence ratio [12] 1.07 | log fold change Tl+ flux [13] 0.0066 | log fold change Tl+ flux [14] -0.0455 | log fold change Tl+ flux [15] 0.0275 | log fold change Tl+ flux [16] -0.0466 | log fold change Tl+ flux [17] -0.00407 | log fold change Tl+ flux [18] -0.00976 | log fold change Tl+ flux [19] 0.0162

CC(=O)O[C@]1(C(C)=O)CC[C@H]2[C@@H]3C=C(C)C4=CC(=O)CC[C@]4(C)[C@H]3CC[C@@]21C
inactive: survival [8] 3.08 | parasite load remaining [11] 111% and 60.7% and 27.2% | fluorescence ratio [12] 1.01 | z-score [10] 0.025 | log fold change Tl+ flux [13] 0.018 | log fold change Tl+ flux [14] -0.0433 | log fold change Tl+ flux [15] -0.0376 | log fold change Tl+ flux [16] 0.00523 | log fold change Tl+ flux [17] -0.00852 | log fold change Tl+ flux [18] -0.0116 | log fold change Tl+ flux [19] 0.0254
93.3% and 69.6% and 81%: viability [11]
